# Measurements reported in PubChem BioAssay (EPA / NIEHS).
# Active and inactive are the calls of the source. How the source made its calls: active means hit-call score of the fitted dose curve at least 0.9, where 1 is the maximum; inactive means score below 0.9.
# Tests used:
# Conditions in all cases: mRNA level, 48 h; actives raise or lower the signal
# [1] = read-out: JUN Transcription Factor, JUN (gene 3725); test: LTEA_HepaRG_JUN: Life Technologies and Expression Analysis (LTEA) Assay for JUN Transcription Factor using HepaRG (AID 2283513)
# Method in brief: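 Differentiated HepaRG cells were exposed to chemicals for 48 h in serum-free induction medium, 8 concentrations from 100 uM in half-log steps, 0.5% DMSO vehicle, in duplicate. JUN mRNA was quantified by TaqMan qRT-PCR, normalized to ACTB, GAPDH, POLR2A.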
# [2] = read-out: Lipase C (LIPC), LIPC (gene 3990); test: LTEA_HepaRG_LIPC: Life Technologies and Expression Analysis (LTEA) Assay for Lipase C (LIPC) using HepaRG (AID 2283514)
# Method in brief: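 Differentiated human HepaRG cells in serum-free induction medium were exposed in duplicate for 48 h to eight concentrations (top 100 uM, half-log steps, 0.5% DMSO). LIPC mRNA was quantified by TaqMan qRT-PCR, normalized to ACTB, GAPDH and POLR2A, with bidirectional fitting versus DMSO.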
# [3] = read-out: MicroRNA 122 (MIR122), gene 406906; test: LTEA_HepaRG_MIR122: Life Technologies and Expression Analysis (LTEA) Assay for MicroRNA 122 (MIR122) using HepaRG (AID 2283516); further: the transcript read is the microRNA miR-122
# Method in brief: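 Differentiated human HepaRG cells were exposed 48 h in serum-free induction medium to eight half-log concentrations (top 100 uM, 0.5% DMSO). Transcript level was measured by TaqMan qRT-PCR, normalized to ACTB, GAPDH and POLR2A, and fitted bidirectionally versus DMSO.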
# [4] = read-out: matrix metalloproteinase-10 (MMP10), MMP10 (gene 4319); test: LTEA_HepaRG_MMP10: Life Technologies and Expression Analysis (LTEA) Assay for matrix metalloproteinase-10 (MMP10) using HepaRG (AID 2283517)
# Method in brief: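 HepaRG, collagen I, ~100,000 cells/well; serum-free induction medium; 48 h exposure, duplicate, 8-pt half-log to 100 uM, 0.5% DMSO. Readout: TaqMan qRT-PCR, normalized to ACTB/GAPDH/POLR2A; bidirectional fit vs DMSO.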
# MYC, MYC (gene 4609) = test: LTEA_HepaRG_MYC: Life Technologies and Expression Analysis (LTEA) Assay for MYC using HepaRG (AID 2283518)
# Method in brief: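 Differentiated human HepaRG cells, plated 48 h then switched to serum-free induction medium, were exposed in duplicate for 48 h to 8-point half-log series up to 100 uM in 0.5% DMSO. MYC mRNA measured by qRT-PCR, normalized to ACTB/GAPDH/POLR2A.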
# [5] = read-out: matrix metalloproteinase-3 (MMP3), MMP3 (gene 4314); test: LTEA_HepaRG_MMP3: Life Technologies and Expression Analysis (LTEA) Assay for matrix metalloproteinase-3 (MMP3) using HepaRG (AID 2283519)
# Method in brief: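 Differentiated human HepaRG cells, plated 48 h on collagen I, were exposed in duplicate for 48 h in serum-free induction medium to eight half-log concentrations up to 100 uM in 0.5% DMSO. MMP3 mRNA was quantified by TaqMan qRT-PCR, normalised to ACTB, GAPDH and POLR2A.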
# [6] = read-out: Paternally Expressed 10 (PEG10), PEG10 (gene 23089); test: LTEA_HepaRG_PEG10: Life Technologies and Expression Analysis (LTEA) Assay for Paternally Expressed 10 (PEG10) using HepaRG (AID 2283520)
# Method in brief: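 Differentiated HepaRG cells, plated 48 h then switched to serum-free induction medium, were exposed in duplicate for 48 h to eight half-log concentrations topping at 100 uM in 0.5% DMSO. PEG10 mRNA was quantified by TaqMan qRT-PCR, normalised to ACTB, GAPDH and POLR2A.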
# [7] = read-out: Nuclear factor NF-kappa-B p105 subunit (Homo sapiens) (UniProt P19838); test: LTEA_HepaRG_NFKB1: Life Technologies and Expression Analysis (LTEA) Assay for Nuclear Factor Kappa B Subunit 1 (NFKB1) using HepaRG (AID 2283521);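 further: TaqMan qRT-PCR transcript normalised to ACTB GAPDH and POLR2A housekeeping genes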
# Method in brief: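 NFKB1 transcript was measured by TaqMan qRT-PCR on Fluidigm arrays, normalised to three housekeeping genes and fitted in both directions against 0.5% DMSO. HepaRG cells were dosed in duplicate for 48 h in serum-free induction medium, eight half-log steps from 100 uM.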
# [8] = read-out: Protein phosphatase 2A (PPP2R4), PTPA (gene 5524); test: LTEA_HepaRG_PPP2R4: Life Technologies and Expression Analysis (LTEA) Assay for Protein phosphatase 2A (PPP2R4) using HepaRG (AID 2283522)
# Method in brief: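 Differentiated HepaRG cells in serum-free induction medium were exposed in duplicate for 48 h to eight concentrations, top 100 uM with half-log dilutions, in 0.5% DMSO. PPP2R4 mRNA was quantified by TaqMan qRT-PCR, normalized to ACTB, GAPDH and POLR2A.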
# Sequence of Nuclear factor NF-kappa-B p105 subunit (Homo sapiens) (P19838 whole entry, looked up): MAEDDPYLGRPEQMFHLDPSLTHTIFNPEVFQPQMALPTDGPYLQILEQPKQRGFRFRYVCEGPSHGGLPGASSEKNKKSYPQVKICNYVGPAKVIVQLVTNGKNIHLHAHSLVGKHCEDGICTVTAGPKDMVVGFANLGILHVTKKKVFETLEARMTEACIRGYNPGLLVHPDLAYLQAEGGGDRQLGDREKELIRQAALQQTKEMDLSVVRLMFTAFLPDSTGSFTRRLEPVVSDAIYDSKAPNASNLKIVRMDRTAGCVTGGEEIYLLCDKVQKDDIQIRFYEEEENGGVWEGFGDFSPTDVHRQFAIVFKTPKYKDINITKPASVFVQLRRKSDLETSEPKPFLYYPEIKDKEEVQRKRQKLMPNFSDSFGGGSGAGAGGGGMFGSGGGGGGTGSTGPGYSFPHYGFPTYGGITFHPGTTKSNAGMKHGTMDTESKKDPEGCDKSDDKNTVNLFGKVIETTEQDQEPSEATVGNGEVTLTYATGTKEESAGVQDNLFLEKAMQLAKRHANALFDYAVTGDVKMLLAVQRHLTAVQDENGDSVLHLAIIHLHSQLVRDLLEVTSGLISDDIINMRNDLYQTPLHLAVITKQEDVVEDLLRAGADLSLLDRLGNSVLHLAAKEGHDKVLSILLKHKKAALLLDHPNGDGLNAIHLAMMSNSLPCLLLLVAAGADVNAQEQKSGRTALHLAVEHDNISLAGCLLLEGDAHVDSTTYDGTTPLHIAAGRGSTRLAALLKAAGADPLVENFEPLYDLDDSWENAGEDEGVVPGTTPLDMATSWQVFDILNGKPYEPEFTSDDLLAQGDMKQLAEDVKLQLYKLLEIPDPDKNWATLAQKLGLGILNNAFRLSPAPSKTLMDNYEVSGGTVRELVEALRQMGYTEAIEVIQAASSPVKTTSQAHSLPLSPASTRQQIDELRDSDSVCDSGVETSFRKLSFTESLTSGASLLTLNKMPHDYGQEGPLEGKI
structure (smiles),measurement,setting,value
CCOC(=O)NCCOc1ccc(Oc2ccccc2)cc1,outcome,[1],inactive
same,AC50,[2],89 µM (active)
same,AC50,[3],75.3 µM (active)
same,AC50,[4],50 µM (active)
same,AC50,"MYC, MYC (gene 4609)",79.9 µM (active)
same,AC50,[5],50 µM (active)
same,AC50,[6],29 µM (active)
same,outcome,[7],inactive
same,outcome,[8],inactive
OB(O)O,outcome,[1],inactive
same,outcome,[2],inactive
same,outcome,[3],inactive
same,outcome,[4],inactive
same,outcome,"MYC, MYC (gene 4609)",inactive
same,outcome,[5],inactive
same,outcome,[6],inactive
same,outcome,[8],inactive
CCCN(CCC)c1c([N+](=O)[O-])cc(C(F)(F)F)c(N)c1[N+](=O)[O-],outcome,[1],inactive
same,AC50,[2],50 µM (active)
same,outcome,[4],inactive
same,AC50,"MYC, MYC (gene 4609)",50 µM (active)
same,outcome,[5],inactive
same,AC50,[6],17.4 µM (active)
same,outcome,[7],inactive
same,outcome,[8],inactive
S=C([S-])NCCNC(=S)[S-].[Mn+2],AC50,[2],7.28 µM (active)
same,AC50,[3],2.03 µM (active)
same,outcome,[4],inactive
same,AC50,"MYC, MYC (gene 4609)",8.74 µM (active)
same,outcome,[5],inactive
same,AC50,[6],0.302 µM (active)
same,AC50,[8],5.29 µM (active)
CCOC(=O)c1ccc(O)cc1,outcome,[1],inactive
same,outcome,[2],inactive
same,outcome,[3],inactive
same,outcome,[4],inactive
same,outcome,"MYC, MYC (gene 4609)",inactive
same,outcome,[5],inactive
same,outcome,[6],inactive
same,outcome,[8],inactive
COC(=O)c1ccccc1C(=O)O,outcome,[1],inactive
same,outcome,[2],inactive
same,outcome,[3],inactive
same,outcome,[4],inactive
same,outcome,"MYC, MYC (gene 4609)",inactive
same,outcome,[5],inactive
same,outcome,[6],inactive
same,outcome,[7],inactive
same,outcome,[8],inactive
CSC(=O)c1cccc2nnsc12,outcome,[1],inactive
same,outcome,[2],inactive
same,outcome,[3],inactive
same,outcome,[4],inactive
same,outcome,"MYC, MYC (gene 4609)",inactive
same,outcome,[5],inactive
same,outcome,[6],inactive
same,outcome,[8],inactive
O=C(O)c1ccccc1,outcome,[1],inactive
same,outcome,[2],inactive
same,outcome,[3],inactive
same,outcome,[4],inactive
same,outcome,"MYC, MYC (gene 4609)",inactive
same,outcome,[5],inactive
same,outcome,[6],inactive
same,outcome,[8],inactive
CC(C)(C)[C@@H](O)[C@@H](Cc1ccc(Cl)cc1)n1cncn1,outcome,[1],inactive
same,outcome,[2],inactive
same,outcome,[3],inactive
same,outcome,[4],inactive
same,outcome,"MYC, MYC (gene 4609)",inactive
same,outcome,[6],inactive
same,outcome,[7],inactive
same,outcome,[8],inactive
C#CCOC(=O)[C@@H](C)Oc1ccc(Oc2ncc(Cl)cc2F)cc1,outcome,[1],inactive
same,outcome,[2],inactive
same,outcome,[3],inactive
same,outcome,[4],inactive
same,outcome,"MYC, MYC (gene 4609)",inactive
same,outcome,[5],inactive
same,outcome,[6],inactive
same,outcome,[8],inactive
COc1c(Cl)ccc(Cl)c1C(=O)O,outcome,[1],inactive
same,outcome,[2],inactive
same,outcome,[3],inactive
same,outcome,[4],inactive
same,outcome,"MYC, MYC (gene 4609)",inactive
same,outcome,[5],inactive
same,outcome,[6],inactive
same,outcome,[8],inactive
CCOC(=O)COc1cc(-n2ncc(C(F)(F)F)c(C)c2=O)c(F)cc1Cl,outcome,[1],inactive
same,outcome,[2],inactive
same,outcome,[3],inactive
same,outcome,[4],inactive
same,outcome,"MYC, MYC (gene 4609)",inactive
same,outcome,[5],inactive
same,outcome,[6],inactive
same,outcome,[8],inactive
CCCCC(CC)COC(=O)c1ccccc1C(=O)O (stereo not given),outcome,[1],inactive
same,outcome,[2],inactive
same,outcome,[3],inactive
same,outcome,[4],inactive
same,outcome,"MYC, MYC (gene 4609)",inactive
same,outcome,[5],inactive
same,outcome,[6],inactive
same,outcome,[8],inactive
CN(C)C(=O)Nc1ccc(Cl)c(Cl)c1,outcome,[1],inactive
same,outcome,[2],inactive
same,outcome,[3],inactive
same,outcome,[4],inactive
same,AC50,"MYC, MYC (gene 4609)",68.8 µM (active)
same,outcome,[5],inactive
same,AC50,[6],63.8 µM (active)
same,outcome,[8],inactive
COCCO,outcome,[1],inactive
same,outcome,[2],inactive
same,outcome,[3],inactive
same,outcome,[4],inactive
same,outcome,"MYC, MYC (gene 4609)",inactive
same,outcome,[5],inactive
same,outcome,[6],inactive
same,outcome,[8],inactive
CCN(CC)C(=O)c1cccc(C)c1,outcome,[1],inactive
same,outcome,[2],inactive
same,outcome,[3],inactive
same,outcome,[4],inactive
same,outcome,"MYC, MYC (gene 4609)",inactive
same,outcome,[5],inactive
same,outcome,[6],inactive
same,outcome,[8],inactive
N[C@@H](Cc1cc(I)c(Oc2ccc(O)c(I)c2)c(I)c1)C(=O)O,outcome,[1],inactive
same,AC50,[2],72.3 µM (active)
same,outcome,[3],inactive
same,outcome,[4],inactive
same,outcome,"MYC, MYC (gene 4609)",inactive
same,outcome,[5],inactive
same,AC50,[6],8.92 µM (active)
same,outcome,[8],inactive
COC(=O)CSc1cc(N=c2sc(=O)n3n2CCCC3)c(F)cc1Cl,outcome,[1],inactive
same,outcome,[2],inactive
same,outcome,[3],inactive
same,outcome,[4],inactive
same,outcome,"MYC, MYC (gene 4609)",inactive
same,outcome,[5],inactive
same,outcome,[6],inactive
same,outcome,[8],inactive
CCCCC(CC)CN1C(=O)C2C3C=CC(C3)C2C1=O (stereo not given),outcome,[1],inactive
same,AC50,[2],88.2 µM (active)
same,outcome,[3],inactive
same,outcome,[4],inactive
same,outcome,"MYC, MYC (gene 4609)",inactive
same,outcome,[5],inactive
same,AC50,[6],1.98 µM (active)
same,outcome,[7],inactive
same,AC50,[8],50 µM (active)
CCCN(CCC)C(=O)SCC,outcome,[1],inactive
same,outcome,[2],inactive
same,outcome,[3],inactive
same,outcome,[4],inactive
same,outcome,"MYC, MYC (gene 4609)",inactive
same,outcome,[5],inactive
same,outcome,[6],inactive
same,outcome,[8],inactive
CCNc1nc(N)nc(Cl)n1,outcome,[1],inactive
same,outcome,[2],inactive
same,outcome,[3],inactive
same,outcome,[4],inactive
same,outcome,"MYC, MYC (gene 4609)",inactive
same,outcome,[5],inactive
same,outcome,[6],inactive
same,outcome,[7],inactive
same,outcome,[8],inactive
CCCCOCCOCCOCc1cc2c(cc1CCC)OCO2,outcome,[1],inactive
same,outcome,[2],inactive
same,outcome,[3],inactive
same,outcome,[4],inactive
same,outcome,"MYC, MYC (gene 4609)",inactive
same,outcome,[5],inactive
same,outcome,[6],inactive
same,outcome,[7],inactive
same,outcome,[8],inactive
N#CSCSc1nc2ccccc2s1,outcome,[1],inactive
same,outcome,[2],inactive
same,AC50,[3],69.3 µM (active)
same,outcome,[4],inactive
same,outcome,"MYC, MYC (gene 4609)",inactive
same,outcome,[5],inactive
same,AC50,[6],50 µM (active)
same,outcome,[7],inactive
same,outcome,[8],inactive
CC(=O)[C@H]1CC[C@H]2[C@@H]3CCC4=CC(=O)CC[C@]4(C)[C@H]3CC[C@]12C,AC50,[1],50 µM (active)
same,AC50,[2],34.6 µM (active)
same,AC50,[3],32.3 µM (active)
same,AC50,[4],61.9 µM (active)
same,AC50,"MYC, MYC (gene 4609)",34.3 µM (active)
same,AC50,[5],66 µM (active)
same,AC50,[6],7.52 µM (active)
same,AC50,[8],87.5 µM (active)
CCOC(=O)C(C)Oc1ccc(Oc2cnc3cc(Cl)ccc3n2)cc1 (stereo not given),outcome,[1],inactive
same,outcome,[2],inactive
same,outcome,[3],inactive
same,outcome,[4],inactive
same,outcome,"MYC, MYC (gene 4609)",inactive
same,AC50,[5],8.53 µM (active)
same,outcome,[6],inactive
same,outcome,[8],inactive
CC(=O)S[C@@H]1CC2=CC(=O)CC[C@]2(C)[C@H]2CC[C@@]3(C)[C@@H](CC[C@@]34CCC(=O)O4)[C@H]12,outcome,[1],inactive
same,AC50,[2],50 µM (active)
same,AC50,[3],67.5 µM (active)
same,AC50,[4],76.1 µM (active)
same,outcome,"MYC, MYC (gene 4609)",inactive
same,outcome,[5],inactive
same,outcome,[6],inactive
same,outcome,[8],inactive
CCCOC(=O)c1ccc(C(=O)OCCC)nc1,outcome,[1],inactive
same,outcome,[2],inactive
same,outcome,[3],inactive
same,outcome,[4],inactive
same,outcome,"MYC, MYC (gene 4609)",inactive
same,outcome,[5],inactive
same,outcome,[6],inactive
same,outcome,[7],inactive
same,outcome,[8],inactive
CCCOC(=O)NCCCN(C)C,outcome,[1],inactive
same,outcome,[2],inactive
same,outcome,[3],inactive
same,outcome,[4],inactive
same,outcome,"MYC, MYC (gene 4609)",inactive
same,outcome,[5],inactive
same,outcome,[6],inactive
same,outcome,[8],inactive
